Our source for the activity change, negative = inhibition values is PubChem BioAssay AID1259421 (Broad Institute, 2018).

Values joined by “and” are separate entries in the source; they are usually repeats but may differ in a detail not shown here. Identical values can stand only once. Among all 6,400 compounds or so, about 610 (9.5%) were called active. For the sample, actives were picked, then their nearest neighbours and some compounds at random. Values without a mark were called inactive. Rule as the data show it: active = activity change below about -70%; inconclusive = no clear call, values can overlap the other calls; inactive = above that.

This test in a line: Toxoplasma gondii ME49Luc growth in HeLa cells, luciferase, no IFN-y, primary screen (AID 1259421). Particulars: T. gondii ME49Luc in HeLa, 72 h, hits give low values, concentration not given here.
For `C=C(C)CN1CC[C@]23c4c5ccc(O)c4O[C@H]2c2[nH]c4ccccc4c2C[C@@]3(O)C1C5`, the activity change, negative = inhibition is 3.03% and 27.5%.
For `Cc1ccc(C[N+](C)(C)C)o1` the value was 0.893% and 9.89%; for `CCCCCOc1c(OC)ccc2cc(C(=O)NCc3ccc4c(c3)OCO4)c(=O)[nH]c12`, 23.5% and -61.7%; for `COC1=CC(=O)OC(/C=C/c2ccccc2)C1` (centres undefined), 9.89%.
With `Oc1ccc2c3c1O[C@H]1c4oc5ccccc5c4C[C@@]4(O)C(C2)N(CC2CC2)CC[C@]314`, the activity change, negative = inhibition is -2.8%.
`CCOC(=O)c1ncn2c1C1CCCN1C(=O)c1cc(OC)ccc1-2` (centres undefined): the activity change, negative = inhibition is 4.31%.
In the case of `C[C@]12CCC(=O)C(=O)C1CC[C@@H]1[C@@H]2CC[C@]2(C)C(=O)CC[C@@H]12` (some centres undefined), the activity change, negative = inhibition was 1.31%.
Regarding `CC(=O)OCC(=O)[C@H]1CC[C@H]2[C@@H]3CC[C@H]4C[C@H](O)CC[C@]4(C)[C@H]3C(=O)C[C@]12C`, the activity change, negative = inhibition was -8.47%.
As to `C(=C\c1ccccc1)/CN1CCN(CCOC(c2ccccc2)c2ccccc2)CC1`, the activity change, negative = inhibition was -4.36% and -26.8% and -5.08%.
For the molecule `CC1(C)C2CC(=O)[C@]3(C)C(CC[C@@]4(C)[C@H](c5ccoc5)OC(=O)C5OC543)[C@@]2(C)[C@@H](O)C[C@H]1O` (some centres undefined), the activity change, negative = inhibition was 1.93%.
For `CCCCCCN1CCN(c2cccc(Cl)c2)CC1` the value was 9.58%; for `Oc1cc(Cl)ccc1Oc1ccc(Cl)cc1Cl`, -80.6% (active) and -88.3% (active); for `O=Cc1cn(Cc2ccc(Cl)cc2)c2ccccc12`, 3.18%.
Consider `O=C1NC(=S)NC(=O)C1C(=O)Nc1ccccc1`, for which the activity change, negative = inhibition was 57.2%.
Regarding `Cc1cc(OC(=O)N2CCCCC2)c(C(C)C)cc1[N+](C)(C)C`, the activity change, negative = inhibition was -5.32%.
As to `CC(C)=CCC[C@]1(C)C=Cc2c(O)c3c(c(CC=C(C)C)c2O1)O[C@]12C(=C[C@@H]4C[C@H]1C(C)(C)O[C@@]2(CC=C(C)C(=O)O)C4=O)C3=O`, the activity change, negative = inhibition was -83.4% (active).
`NC1CCN(c2cccnc2)C1` (centres undefined): the activity change, negative = inhibition was 10.7%.
Take `c1ccc2c(c1)sc1ccccc12`: the activity change, negative = inhibition was -5.87%.
For `Cc1c(C(=O)c2cccc3ccccc23)c2cccc3c2n1[C@H](CN1CCOCC1)CO3`, the activity change, negative = inhibition is -89.2% (active).
Regarding `O=[N+]([O-])NC1=NCCN1Cc1ccc(Cl)nc1`, the activity change, negative = inhibition is 8.16%.
Regarding `CC12CCC3C(CCC4C(=O)C(=O)CCC43C)C1CCC2=O` (centres undefined), the activity change, negative = inhibition is 21.2%.
For `CN1C(=O)CN=C(c2ccccc2)c2cc(Cl)ccc21` the value was -6.2%; for `N#Cc1nn(-c2c(Cl)cc(C(F)(F)F)cc2Cl)c(N)c1S(=O)C(F)(F)F` (centres undefined), 13.6% and 5.34%; for `C[N@@+]1(CC2CC2)CC[C@]23c4c5ccc(O)c4O[C@H]2C(=O)CC[C@]3(O)[C@H]1C5`, -5.91%.
Take `COc1cc2cc(c1Cl)N(C)C(=O)C[C@H](OC(=O)C(C)C)[C@]1(C)O[C@H]1[C@H](C)[C@@H]1C[C@@](O)(NC(=O)O1)[C@H](OC)/C=C/C=C(/C)C2`: the activity change, negative = inhibition is -83.8% (active).
Consider `CC(C)=CCCC1(C)C=Cc2c(O)c3c(c(CC=C(C)C)c2O1)OC12C(=CC4CC1C(C)(C)OC2(CC=C(C)C(=O)O)C4=O)C3=O` (centres undefined), for which the activity change, negative = inhibition was -77.9% (active).
For `CC(=O)[C@H]1CC[C@H]2[C@@H]3CC[C@H]4C[C@H](O)CC[C@]4(C)[C@H]3CC[C@]12C` the value was 2.36%; for `CC(=O)C1CCC2C3CCC4CC(C)(O)CCC4(C)C3CCC12C` (centres undefined), 13.6%.
With `OC1(c2ccc(Cl)cc2)c2ccccc2C2=NCCN21` (centres undefined), the activity change, negative = inhibition was 22.1%.
For `CCCCC/C=C\C/C=C\C/C=C\C/C=C\CCCC(=O)Nc1ccc(O)cc1`, the activity change, negative = inhibition is -78.5% (active).
Turning to `CC(C)CC(NC(=O)C(Cc1ccccc1)NC(=O)CNC(=O)[C@H](C)NC(=O)C(N)Cc1ccc(O)cc1)C(=O)N[C@H](CCCN=C(N)N)C(=O)O` (some centres undefined), the activity change, negative = inhibition is 10.6%.
On to `CN(C)[C@@H]1C(=O)C(C(N)=O)C(=O)[C@@]2(O)C(=O)C3C(=O)c4c(O)cccc4[C@](C)(O)[C@H]3C[C@@H]12` (some centres undefined), for which the activity change, negative = inhibition is 4.49%.
Turning to `COC(=O)C=CC(=O)NC1CCC2(O)C3Cc4ccc(O)c5c4C2(CCN3CC2CC2)C1O5` (centres undefined), the activity change, negative = inhibition was 12.8%.
Consider `CC1(C)C2C[C@@H](O)[C@]3(C)C(CC[C@@]4(C)[C@H](c5ccoc5)OC(=O)[C@H]5O[C@]543)[C@@]2(C)[C@@H](O)C[C@H]1O` (some centres undefined), for which the activity change, negative = inhibition was 4.33%.
